In PubChem BioAssay (Tox21):
Where “and” joins values, the source holds several entries; their conditions need not be identical. Equal values may be shown once. Records with an inconclusive call do not appear. Where a call stands in place of a potency, no number is given. Where a structure was tested more than once in an assay, its records may differ in their call. Calls of active or inactive are those of the source. The call rests on the fitted dose curve; in most records, active means well fitted curve in the direction sought with a large enough effect in the repeat runs; inconclusive means weak or mixed curves; inactive means no such curve, though single readings can be large; an effect the other way counts as inactive or inconclusive.

Assays:
[1] = A CellTox Green Cytotoxicity Assay to monitor cytotoxicity in HEK293 cells - 32 hour (AID 1224881); conditions: CellTox Green fluorescence; series mostly up to 76.8 µM; further: nearly all actives have a fitted effect of over 40% in size; further: potency means the concentration at half of the fitted maximal effect
Summary of the method: (§1)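 Each value comes from one timepoint of a single continuous run in which HEK293 cells with CellTox Green were exposed to compound for up to 40 h at 37 C, dye fluorescence rising with cell death.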

[2] = A CellTox Green Cytotoxicity Assay to monitor cytotoxicity in HepG2 cells - 0 hour (AID 1224882); conditions: CellTox Green fluorescence; series mostly up to 76.8 µM; further: nearly all actives have a fitted effect of over 35% in size
Summary of the method: (§2)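 Continuous culture of HepG2 cells with a membrane-impermeant DNA dye; rising fluorescence marks dead cells. Compound exposure lasted up to 40 h at 37 C, with reads every 8 h from 0 h.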

[3] = A CellTox Green Cytotoxicity Assay to monitor cytotoxicity in HepG2 cells - 32 hour (AID 1224883); conditions: CellTox Green fluorescence; series mostly up to 76.8 µM; further: nearly all actives have a fitted effect of over 50% in size; further: potency means the concentration at half of the fitted maximal effect
Summary of the method: as §2

[4] = A CellTox Green Cytotoxicity Assay to monitor cytotoxicity in HEK293 cells - 8 hour (AID 1224884); conditions: CellTox Green fluorescence; series mostly up to 76.8 µM; further: nearly all actives have a fitted effect of over 35% in size; further: potency means the concentration at half of the fitted maximal effect
Summary of the method: as §1

[5] = qHTS RealTime-Glo MT Cell Viability Assay in HepG2 cells - 16 hour (AID 1224885); conditions: RealTime-Glo luminescence; series mostly up to 76.8 µM; further: nearly all actives have a fitted effect of over 50% in size
Summary of the method: (§3)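 HepG2 suspension premixed with RealTime-Glo reagents is plated at 600 cells per well and left 5 h at 37 C/5% CO2. Compounds in DMSO then go in, and bioluminescence reflecting viable cell number is recorded over 40 h.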

[6] = qHTS RealTime-Glo MT Cell Viability Assay in HEK293 cells - 24 hour (AID 1224886); conditions: RealTime-Glo luminescence; series mostly up to 76.8 µM; further: nearly all actives have a fitted effect of over 50% in size; further: potency means the concentration at half of the fitted maximal effect
Summary of the method: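 Reads taken at 0, 8, 16, 24, 32 and 40 h from the same wells. HEK293 cells (600/well) carried RealTime-Glo reagents from seeding, with compound added after a 5 h settle at 37 C.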

[7] = qHTS RealTime-Glo MT Cell Viability Assay in HEK293 cells - 8 hour (AID 1224887); conditions: RealTime-Glo luminescence; series mostly up to 76.8 µM; further: nearly all actives have a fitted effect of over 50% in size; further: potency means the concentration at half of the fitted maximal effect
Summary of the method: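 qHTS format; HEK293 cells with NanoLuc/prosubstrate reagent, 37 C/5% CO2 for 5 h pre-dosing; compounds 23 nL in DMSO; luminescence at each time point reflects viable cells.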

[8] = A CellTox Green Cytotoxicity Assay to monitor cytotoxicity in HEK293 cells - 16 hour (AID 1224888); conditions: CellTox Green fluorescence; series mostly up to 76.8 µM; further: nearly all actives have a fitted effect of over 35% in size
Summary of the method: as §1

[9] = qHTS RealTime-Glo MT Cell Viability Assay in HepG2 cells - 0 hour (AID 1224889); conditions: RealTime-Glo luminescence; series mostly up to 76.8 µM; further: nearly all actives have a fitted effect of over 50% in size; further: potency means the concentration at half of the fitted maximal effect
Summary of the method: as §3

[10] = A CellTox Green Cytotoxicity Assay to monitor cytotoxicity in HepG2 cells - 8 hour (AID 1224890); conditions: CellTox Green fluorescence; series mostly up to 76.8 µM; further: nearly all actives have a fitted effect of over 45% in size
Summary of the method: as §2

SMILES	Potency [1]	Potency [2]	Potency [3]	Potency [4]	Potency [5]	Potency [6]	Potency [7]	Potency [8]	Potency [9]	Potency [10]
CCCCCCCCOc1ccc(C(=O)c2ccccc2)c(O)c1	inactive	inactive	inactive	inactive	inactive	inactive	inactive	inactive	inactive	inactive
COc1ccc(O)cc1	inactive	inactive	inactive	inactive	inactive	inactive	inactive	inactive	inactive	inactive
CCOCCO	inactive	inactive	inactive	inactive	inactive	inactive	inactive	inactive	inactive	inactive
Cc1cccc(C)c1O	inactive	inactive	inactive	inactive	inactive	inactive	inactive	inactive	inactive	inactive
C#C[C@]1(O)CC[C@H]2[C@@H]3CCc4cc(O)ccc4[C@H]3CC[C@@]21C	inactive	inactive	21.7 µM (active) and 43.6 µM (active)	inactive	inactive	19.5 µM (active)	inactive	inactive	inactive	inactive
C[C@]12CC[C@@H]3c4ccc(O)cc4C[C@@H](CCCCCCCCCS(=O)CCCC(F)(F)C(F)(F)F)[C@H]3[C@@H]1CC[C@@H]2O (some centres not stated)	inactive	inactive	inactive	inactive	inactive	43.6 µM (active)	43.6 µM (active)	inactive	inactive	inactive
C[C@]12CC[C@@H]3c4ccc(O)cc4CC[C@H]3[C@@H]1CCC2=O	49 µM (active) and inactive	inactive	inactive	inactive	inactive	inactive	inactive	inactive	inactive	inactive
CN(C)Cc1cc(CN(C)C)c(O)c(CN(C)C)c1	inactive	inactive	inactive	inactive	inactive	inactive	inactive	inactive	inactive	inactive
O=[N+]([O-])c1ccc(O)cc1	inactive	inactive	inactive	inactive	inactive	inactive	inactive	inactive	inactive	inactive
COc1cc(C=O)ccc1O	inactive	inactive	inactive	inactive	inactive	inactive	inactive	inactive	inactive	inactive
C[C@]12C[C@H](O)[C@H]3[C@@H](CCC4=CC(=O)CC[C@@]43C)[C@@H]1CC[C@@H]2C(=O)CO	inactive	inactive	inactive	inactive	inactive	inactive	inactive	inactive	9.79 µM (active) and 3.47 µM (active) and 9.52 µM (active)	inactive
COc1ccccc1NC(=O)CC(C)=O	inactive	inactive	inactive	inactive	inactive	inactive	inactive	inactive	inactive	inactive
O=C(OCc1ccccc1)c1ccccc1	43.8 µM (active) and inactive	inactive	inactive	inactive	inactive	inactive	inactive	inactive	inactive	inactive
CCc1cc(C(N)=S)ccn1	inactive	inactive	inactive	inactive	inactive	inactive	inactive	inactive	inactive	inactive
CN/C(=C\[N+](=O)[O-])NCCSCc1ccc(CN(C)C)o1	inactive	inactive	inactive	inactive	inactive	inactive	inactive	inactive	inactive	inactive
CCCCCCCCCCCCCCCCCC(=O)OCC(O)CO (configuration not stated)	inactive	inactive	inactive	inactive	inactive	inactive	inactive	inactive	inactive	inactive
CC(C)Cc1ccc(C(C)C(=O)O)cc1 (configuration not stated)	inactive	inactive	inactive	inactive	inactive	inactive	inactive	inactive	inactive	inactive
CC(=O)Oc1ccccc1C(=O)O	inactive	inactive	inactive	inactive	inactive	inactive	inactive	inactive	inactive	inactive
CC(O)COc1ccccc1 (configuration not stated)	inactive	inactive	inactive	inactive	inactive	inactive	inactive	inactive	inactive	inactive
C[C@]12C=CC(=O)C=C1CC[C@@H]1[C@@H]2C(=O)C[C@@]2(C)[C@H]1CC[C@]2(O)C(=O)CO	inactive	inactive	inactive	inactive	inactive	inactive	inactive	inactive	22 µM (active) and 17.4 µM (active)	inactive
COC1=CC(=O)C[C@@H](C)[C@]12Oc1c(Cl)c(OC)cc(OC)c1C2=O	inactive	inactive	34.4 µM (active)	24.3 µM (active) and inactive	inactive	inactive	inactive	inactive	inactive	inactive
O=C1OC(c2ccc(O)cc2)(c2ccc(O)cc2)c2ccccc21	inactive	inactive	inactive	inactive	inactive	inactive	inactive	inactive	inactive	inactive

SMILES	Potency [1]	Potency [2]	Potency [3]	Potency [4]	Potency [5]	Potency [6]	Potency [7]	Potency [8]	Potency [9]	Potency [10]
Cc1c(N(C)C)c(=O)n(-c2ccccc2)n1C	inactive	inactive	inactive	inactive	inactive	inactive	inactive	inactive	inactive	inactive
CC(C)(C)CC(C)(C)c1ccc(O)c(-n2nc3ccccc3n2)c1	inactive	inactive	inactive	inactive	inactive	49.7 µM (active) and inactive	inactive	inactive	inactive	inactive
NC(N)=NC(N)=NCCc1ccccc1	inactive	inactive	inactive	inactive	inactive	inactive	inactive	inactive	inactive	inactive
Cc1cccc2ccccc12	inactive	inactive	inactive	inactive	inactive	inactive	inactive	inactive	inactive	inactive
O=C(O)Cc1cccc2ccccc12	inactive	inactive	inactive	inactive	inactive	inactive	inactive	inactive	inactive	inactive
CCCCCCCCCCCCCC(=O)OC(C)C	inactive	inactive	inactive	inactive	inactive	inactive and 3.47 µM (active)	inactive and 9.77 µM (active)	inactive	inactive	inactive
C=C(C)OC(C)=O	inactive	inactive	inactive	inactive	inactive	inactive	inactive	inactive	inactive	inactive
NC(=O)NO	inactive	inactive	inactive	inactive	inactive	inactive	inactive	inactive	inactive	inactive
O=c1c(-c2ccc(O)cc2)coc2cc(O)cc(O)c12	inactive	inactive	inactive	inactive	inactive	24.5 µM (active)		inactive	inactive	inactive
CC(C)CC(C)CC(O)CC(C)C (configuration not stated)	inactive	inactive	inactive	inactive	inactive	inactive	inactive	inactive	inactive	inactive
Nc1cccc(N)c1	inactive	inactive	inactive	inactive	inactive		inactive	inactive	inactive	inactive
CC(C)=CCC/C(C)=C/CO	inactive	inactive	inactive	inactive	inactive	inactive	inactive	inactive	inactive	inactive
COc1ccccc1O	inactive	inactive	inactive	inactive	inactive	inactive	inactive	inactive	inactive	inactive
NC(=O)c1ccc([N+](=O)[O-])cc1Cl	inactive	inactive	inactive	inactive	inactive		inactive	inactive	inactive	inactive
Cc1c(N(C)CS(=O)(=O)O)c(=O)n(-c2ccccc2)n1C	inactive	inactive	inactive	inactive	inactive	inactive	inactive	inactive	inactive	inactive
Cn1cnc2c1c(=O)[nH]c(=O)n2C	inactive	inactive	inactive	inactive	inactive		inactive	inactive	inactive	inactive
COCCOCCOC	inactive	inactive	inactive	inactive	inactive		inactive	inactive	inactive	inactive
COc1ccc(C(=O)c2ccccc2)c(O)c1	inactive	inactive	inactive	inactive	inactive	inactive and 12.3 µM (active)	inactive	inactive	inactive	inactive
C#C[C@]1(O)CC[C@H]2[C@@H]3CCC4=CC(=O)CC[C@@H]4[C@H]3CC[C@@]21CC	49.1 µM (active) and inactive	inactive	inactive and 43.6 µM (active)	inactive	inactive		inactive	inactive	inactive	inactive
C1CNCCN1	inactive	inactive	inactive	inactive	inactive		inactive	inactive	inactive	inactive
CCOC(=O)C(C)(C)Oc1ccc(Cl)cc1	inactive	inactive	inactive	inactive	inactive		inactive	inactive	inactive	inactive
